Test results published in PubChem BioAssay AID1347074 (Center for Chemical Genomics, University of Michigan, 2019).
Screen size: about 47,000 compounds; about 2,800 (6%) were called active. Cut-off read from the data, not from the text of the source: active = z-score above about 3 (passing the limit was not always enough); inactive = the rest. The entries come from a sample that favours actives as a whole.

The molecules below were run against Endoribonuclease Dicer (Homo sapiens) (UniProt Q9UPY3) (assay: inhibitors of Dicer pre-microRNA processing, primary screen, biochemical, cat-ELCCA, chemiluminescence (AID 1347074;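 note: plate controls were vehicle for no effect and no enzyme for full effect; higher signal means more uncleaved substrate so more Dicer inhibition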)). Settings: cat-ELCCA pre-miR-21 Dicer processing, at 25 µM, active compounds read high.
Sequence of Endoribonuclease Dicer (Homo sapiens) (Q9UPY3 whole entry, looked up): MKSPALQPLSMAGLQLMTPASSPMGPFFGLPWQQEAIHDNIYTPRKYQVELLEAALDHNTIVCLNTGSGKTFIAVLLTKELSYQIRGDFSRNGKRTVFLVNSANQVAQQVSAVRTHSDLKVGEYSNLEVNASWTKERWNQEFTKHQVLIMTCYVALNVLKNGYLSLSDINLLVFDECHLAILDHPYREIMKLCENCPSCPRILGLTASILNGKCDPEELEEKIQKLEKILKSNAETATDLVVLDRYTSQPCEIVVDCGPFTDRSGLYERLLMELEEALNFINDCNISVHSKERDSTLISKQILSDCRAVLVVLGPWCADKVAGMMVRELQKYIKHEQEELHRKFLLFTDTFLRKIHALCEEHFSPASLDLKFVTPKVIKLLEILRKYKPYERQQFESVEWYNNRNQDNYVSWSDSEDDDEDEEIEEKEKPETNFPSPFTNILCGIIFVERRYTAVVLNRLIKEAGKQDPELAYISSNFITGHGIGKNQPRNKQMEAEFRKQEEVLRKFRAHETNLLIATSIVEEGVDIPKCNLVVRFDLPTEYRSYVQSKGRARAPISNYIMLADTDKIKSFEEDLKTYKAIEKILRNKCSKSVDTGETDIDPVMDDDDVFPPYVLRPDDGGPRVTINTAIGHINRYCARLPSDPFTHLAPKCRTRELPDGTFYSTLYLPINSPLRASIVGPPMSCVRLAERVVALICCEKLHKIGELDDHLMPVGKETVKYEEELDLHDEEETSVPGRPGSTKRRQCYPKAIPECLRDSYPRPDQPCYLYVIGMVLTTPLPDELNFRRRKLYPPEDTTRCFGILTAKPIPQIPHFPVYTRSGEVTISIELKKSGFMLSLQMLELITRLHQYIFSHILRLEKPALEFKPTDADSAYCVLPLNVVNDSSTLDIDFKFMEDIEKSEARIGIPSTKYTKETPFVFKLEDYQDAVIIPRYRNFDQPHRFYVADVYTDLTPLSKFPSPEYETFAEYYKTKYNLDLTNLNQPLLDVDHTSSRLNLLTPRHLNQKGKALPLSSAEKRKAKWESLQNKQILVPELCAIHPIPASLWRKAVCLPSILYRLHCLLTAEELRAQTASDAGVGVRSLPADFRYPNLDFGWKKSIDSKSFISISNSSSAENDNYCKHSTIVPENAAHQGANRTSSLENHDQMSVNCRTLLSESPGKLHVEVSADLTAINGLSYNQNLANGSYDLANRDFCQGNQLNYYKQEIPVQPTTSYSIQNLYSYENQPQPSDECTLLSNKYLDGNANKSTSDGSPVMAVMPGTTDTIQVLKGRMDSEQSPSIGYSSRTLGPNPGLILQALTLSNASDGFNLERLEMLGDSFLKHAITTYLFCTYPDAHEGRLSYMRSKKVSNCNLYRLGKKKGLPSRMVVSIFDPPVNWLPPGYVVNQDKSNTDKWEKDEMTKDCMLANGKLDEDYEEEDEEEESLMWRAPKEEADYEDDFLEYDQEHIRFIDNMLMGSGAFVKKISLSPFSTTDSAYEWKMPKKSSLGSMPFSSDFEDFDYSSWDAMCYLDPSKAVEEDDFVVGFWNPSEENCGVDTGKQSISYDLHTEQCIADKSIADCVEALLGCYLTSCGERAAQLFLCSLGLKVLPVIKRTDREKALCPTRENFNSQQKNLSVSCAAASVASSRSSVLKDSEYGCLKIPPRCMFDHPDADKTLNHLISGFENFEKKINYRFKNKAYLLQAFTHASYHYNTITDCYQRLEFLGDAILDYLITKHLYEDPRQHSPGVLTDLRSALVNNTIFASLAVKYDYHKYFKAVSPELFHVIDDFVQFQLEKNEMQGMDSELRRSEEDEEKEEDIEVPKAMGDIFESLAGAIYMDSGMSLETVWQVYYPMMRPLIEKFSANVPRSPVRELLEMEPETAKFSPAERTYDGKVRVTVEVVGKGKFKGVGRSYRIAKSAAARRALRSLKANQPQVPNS
In the case of `Cc1c(C)c(C)c(CSCC(=O)N/N=C/C=C/c2ccccc2)c(C)c1C`, the z-score is reported as 1.61 (inactive).
For `Cc1cc(C)n(C(C)C(=O)Nc2ccc(F)cc2)c(=O)n1` (configuration not stated), the z-score was 2.63 (inactive).
With `Cc1cc(-c2cccs2)c2c(N)c(C(=O)c3ccccc3)sc2n1` the z-score was 0.82 (inactive).
`COC(=O)c1cc(OC)c(OC)cc1N1C(=O)c2ccccc2C1=O` was tested, and the z-score was 0.34 (inactive).
With `O=C(NC(=S)Nc1nc(-c2ccc(Cl)cc2)cs1)C1CC1` the z-score was 1.34 (inactive).
For `Cc1cccc(Nc2nc(-c3ccccc3)cs2)n1`, the z-score was 3.09 (active).
In the case of `CCCc1nnc2n1Nc1nc3ccccc3nc1S2`, the z-score is reported as 0.21 (inactive).
With `CCC(C)c1ccc(O)c(/C=N/Nc2ccccc2)c1` (configuration not stated) the z-score was 6.05 (active).
With `CC(C)Cn1c(C2CC(=O)N(c3ccccc3)C2)nc2ccccc21` (configuration not stated) the z-score was 5.98 (active).
With `C/C(=N\NC(=S)Nc1cccc(F)c1)c1ccco1` the z-score was 5.72 (active).
`CC(C)OC(=O)C1C(=O)CC(C)(O)C(C(=O)OC(C)C)C1c1ccc(Br)cc1` (configuration not stated) was tested, and the z-score was -1.31 (inactive).
`S=C(N/N=C/c1ccc(Cl)cc1)Nc1cc(Cl)ccc1Cl` was tested, and the z-score was -0.45 (inactive).
In the case of `CCC(CC)NC(=O)C1c2ccccc2Oc2ccccc21`, the z-score is reported as 6.16 (active).
For `CC12CCC(C(=O)O)(CC1=O)C2(C)C` (configuration not stated), the z-score was 2.29 (inactive).
With `CCCCOCC1CC2(CC(C)(c3csc(Nc4ccccc4Cl)n3)OC2=O)C(=O)O1` (configuration not stated) the z-score was 0.26 (inactive).
With `Cc1nn(-c2ccc(N3CCOCC3)nn2)c(=O)c2ccccc12` the z-score was -0.81 (inactive).
With `Oc1ccccc1C1=NN2C(C1)c1cc(Br)ccc1OC2c1ccncc1` (configuration not stated) the z-score was 12.7 (active).
In the case of `O=C(c1ccco1)N1CCC2(Cl)CCCCC2C1c1ccccc1` (configuration not stated), the z-score is reported as -2.84 (inactive).
In the case of `CN([C@H]1CCN2CCc3ccccc3C2C1)S(C)(=O)=O` (some centres not stated), the z-score is reported as 3.92 (active).
For `Nc1n[nH]c2c1CSc1ccc(Cl)cc1-2`, the z-score was -4.16 (inactive).
`Cc1cc(C)c2c(N)c(C(=O)NNC(=S)Nc3ccccc3)sc2n1` was tested, and the z-score was 5.62 (active).
With `CC(C)=NNS(=O)(=O)c1ccc(C)cc1` the z-score was -6.01 (inactive).
With `C#CC1(NS(=O)(=O)c2ccc(Sc3ccccc3)c([N+](=O)[O-])c2)CCCCC1` the z-score was -0.19 (inactive).
`C/C(=N\OC(=O)c1ccc(Cl)cc1)c1nnn(-c2cc(C(F)(F)F)cc(C(F)(F)F)c2)c1C` was tested, and the z-score was 0.47 (inactive).
For `O=c1c2cc(-c3ccccc3)sc2n(Cc2ccccc2Cl)c(=O)n1-c1ccccc1`, the z-score was 0.38 (inactive).
For `c1ccc(Nc2nc(-c3ccncc3)cs2)nc1`, the z-score was 2.79 (inactive).
With `Brc1cccc(CN2CCN(Cc3cccnc3)CC2)c1` the z-score was 1.06 (inactive).
In the case of `CC(C)(C)c1cc(N/C=C/c2nnnn2-c2ccccc2)no1`, the z-score is reported as -0.3 (inactive).
In the case of `O=C(O)Cc1ccc(-c2ccccc2)cc1`, the z-score is reported as -0.37 (inactive).
With `CSc1ccc(C2C(C(=O)OCC3CCCO3)=C(C)NC3=C2C(=O)CC(C)(C)C3)cc1` (configuration not stated) the z-score was 0.6 (inactive).
In the case of `CC(C)(C)NC(=O)c1nn2c(C(F)(F)F)cc(-c3ccccc3)nc2c1Cl`, the z-score is reported as -0.55 (inactive).
`O=C1c2oc3ccccc3c(=O)c2C(c2ccccc2F)N1c1nncs1` (configuration not stated) was tested, and the z-score was -0.05 (inactive).
With `CCc1[nH]nc2c1C(c1ccc(OC)c(OC)c1)C(C#N)=C(N)O2` (configuration not stated) the z-score was -3.59 (inactive).
`CC(=O)Oc1cc2c(C(=O)N3CCN(c4ccccc4)CC3)c(C)oc2c2ccccc12` was tested, and the z-score was 3.08 (active).
With `CC(=O)Nc1ccc(C(=O)CSc2nc3nc(C)cc(C)c3c(=O)[nH]2)cc1` the z-score was -0.34 (inactive).
With `CCOCCOC(=O)C1=C(C)NC2=C(C(=O)CCC2)C1c1ccc(O)c(OCC)c1` (configuration not stated) the z-score was -0.34 (inactive).
`Cc1cc(C)cc(Oc2coc3cc(OCC(=O)OC(C)C)ccc3c2=O)c1` was tested, and the z-score was 0.93 (inactive).
In the case of `COc1cc2c(cc1OC)C(C)N(Cc1cc(C)c(O)c(C)c1)CC2` (configuration not stated), the z-score is reported as -0.23 (inactive).
`O=C1c2ccc3c4c(ccc(c24)C(=O)N1c1ccccc1)C(=O)N(c1ccccc1)C3=O` was tested, and the z-score was -0.71 (inactive).
For `Cc1onc(-c2c(Cl)cccc2Cl)c1C(=O)N=S(C)(C)=O`, the z-score was 0.49 (inactive).
In the case of `O=C(O)c1cnc(NCc2ccccc2)s1`, the z-score is reported as -1.01 (inactive).
`COc1ccc(-c2noc(-c3ccc(Br)cc3)n2)cc1` was tested, and the z-score was 1.15 (inactive).
For `NC(=O)c1c(NC(=O)c2sc3cc(Cl)ccc3c2Cl)sc2c1CCC2`, the z-score was 0.57 (inactive).
`COc1cccc(-c2ccc(-c3noc(-c4cccc(OC)c4)n3)c(OC)n2)c1` was tested, and the z-score was 0.01 (inactive).
With `CC(CC(=O)O)Oc1ccc(Cl)cc1[N+](=O)[O-]` (configuration not stated) the z-score was -0.09 (inactive).
With `Clc1ccc(-c2csc(N/N=C\c3ccn[nH]3)n2)cc1` the z-score was 0.61 (inactive).
In the case of `Cc1ccc(NC(=O)C/C(N)=N/O)cc1Cl`, the z-score is reported as 1.48 (inactive).
For `Cc1ccc(C(=O)CSc2nnc(-c3ccccc3)n2C)cc1`, the z-score was 8.7 (inactive).
In the case of `N#C/C(=C\N1CCOCC1)S(=O)(=O)Cc1ccc(Cl)cc1`, the z-score is reported as -1.52 (inactive).
`CC(C)(C)n1cnnc1Sc1ccc([N+](=O)[O-])cn1` was tested, and the z-score was 2.43 (inactive).
For `Fc1ccc(Nc2nnns2)cc1`, the z-score was 2.65 (inactive).
In the case of `FC(F)(F)c1cc(Cl)c2ncc(-c3ccc(Cl)c(Cl)c3)nc2c1`, the z-score is reported as 1.2 (inactive).
For `Cc1cc(OCC(=O)O)cc2c1C(=O)CC(C)(C)O2`, the z-score was 1.97 (inactive).
In the case of `Cc1ccc(-c2nnc(NCc3ccccc3)c3ccccc23)cc1S(=O)(=O)N1CCOCC1`, the z-score is reported as 3.46 (active).
`CSc1n[nH]c(N)c1-c1ccccn1` was tested, and the z-score was 6.44 (active).
With `COc1ccc(CCNC(=O)CCC(=O)O)cc1OC` the z-score was 1.57 (inactive).
For `CC(=O)c1ccc(OCc2ccc(Cl)c(Cl)c2)c(C)c1O`, the z-score was -0.27 (inactive).
For `COc1ccc(-c2n[nH]c(=S)n2-c2ccc(Cl)cc2C)cc1`, the z-score was -1.05 (inactive).
`Cc1ccc2nc(Nc3ncc4c(n3)CC(C)(C)CC4=O)nc(C)c2c1` was tested, and the z-score was 1.2 (inactive).
In the case of `O=c1ccn(C2CCCO2)c(=O)n1Cc1ccccc1F` (configuration not stated), the z-score is reported as 0.96 (inactive).
In the case of `Cc1cc(C)c2c(c1)C(=O)C(c1cc(=O)c3ccccc3[nH]1)C2=O` (configuration not stated), the z-score is reported as 1.92 (inactive).
`Nc1cc(=O)[nH]c(SCC(=O)Nc2ccccc2F)n1` was tested, and the z-score was 1.47 (inactive).
`Cc1cc2c(cc1C)CSC(C)(c1cccc([N+](=O)[O-])c1)SC2` was tested, and the z-score was -1.77 (inactive).
For `COc1cc(C(=O)NCC2CCCO2)c(OC)cc1C(=O)NCC1CCCO1` (configuration not stated), the z-score was 1.74 (inactive).
In the case of `COc1ccccc1C1=Nc2cccc3cccc(c23)N1`, the z-score is reported as -0.3 (inactive).
In the case of `CCOC(=O)c1sc(SC(C)C)c2c1CC(C)(C)CC2=O`, the z-score is reported as -1.12 (inactive).
In the case of `COc1ccc(S(=O)(=O)N2CCCCC2)cc1Br`, the z-score is reported as 4.32 (active).
